Casp6 inh: blocks human caspase-6 cleavage activity; P55212; purified caspase-6, Z-VEID-R110 cleavage fluorescence; inhibition, % at 12.5 µM; 350,000 tested, 0.53% active; AID 686996;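 active = mean inhibition across replicates at least about 35%, with every replicate also reaching that limit, limit read from the data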;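 note: 0% = median of neutral control wells and 100% = no fluorescence left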
ALR H2O2 inh: blocks human ALR sulfhydryl oxidase activity; P55789; purified ALR, DTT oxidation, H2O2 HRP-luminol luminescence; inhibition, % (concentration not given with the values); 290,000 tested, 3.8% active;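 active = mean replicate inhibition above about 79%, with every replicate also reaching it, limit read from the data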
SUMO Mot1 rescue: SUMOylation pathway inhibition by Mot1-301 growth rescue | S. cerevisiae Mot1-301 growth rescue, ATP luminescence, 38.5C; percent above DMSO median, 100 means doubled | growth rescue, % at 18.8 µM | 320,000 tested, 1% active | AID 2716;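 active = every valid replicate shows activation above 250% relative to neutral control wells; inactive = the rest, any valid replicate at or below 250%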;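 note: OY570 slx delta 5 strain wells were the positive control but not used for scaling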
NSD2 inh: NSD2 (human) methyltransferase inhibition. O96028. NSD2 peptide methylation, AlphaScreen, 120 min. inhibition, % at 12.5 µM. 310,000 tested, 0.54% active. AID 743445; in the data active = inhibition above about 50%
CDK5 inh: CDK5/p35 (human) kinase inhibition; Q00535+Q15078; Recombinant CDK5/p35, ADP-Glo luminescence, 60 min; inhibition, % at 10 µM; 330,000 tested, 0.01% active;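 active = highest replicate inhibition of at least 50% and at least 75% of replicates reaching 50%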;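 note: plate controls were DMSO neutral control for no effect and GW8510 at 10 µM for full effect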
Glyco luc inh: N-linked glycosylation inhibition; D54 ERlucT glycosylation luciferase reporter, 24 h; percent of 100 nM tunicamycin response; reporter increase, % at 12.5 µM; 360,000 tested, 0.23% active;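 active = mean luciferase reporter signal, scaled so untreated is 0 and the glycosylation-blocking control 100, at or above a set limit in every replicate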;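 note: luciferase carries N-glycosylation sites so blocking glycosylation raises the light; 0% = median of neutral control wells and 100% = median of 100 nM tunicamycin wells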
An asterisk follows results filed as active; . = no result given. The list is not random: actives were taken first. Their share in the collection is about 3.9%.

SMILES	Casp6 inh	ALR H2O2 inh	SUMO Mot1 rescue	NSD2 inh	CDK5 inh	Glyco luc inh
Cc1cc(C)n2c(SCC(=O)N(CCC#N)c3ccc4c(c3)OCCO4)nnc2n1	7	.	.	2	.	-6
CCOC(=O)C(=O)NNc1ccc(Cl)cc1	-3	100*	201	-1	-1	3
COc1cc(/C=N/N(C)C)cc(Br)c1O	-1	.	27	1	2	2
CN(C)CCNc1nc(S(=O)(=O)c2ccccc2)c(Cl)s1	-7	-2	355*	1	0	0
CCOC(=O)CSc1nc2sc3c(c2c(=O)n1-c1ccccc1)CCN(C(C)C)C3	2	100*	-10	4	1	1
CC(C)c1ccc(CNc2ccc(N3CCOCC3)cc2)cc1	.	99*	-16	22	0	2
Cn1c2ccccc2c2n[nH]c(=S)nc21	0	72	66	1	3	0
COc1cccc(C(=O)Nc2nnc(S(=O)(=O)N(C)Cc3ccc(F)cc3)s2)c1	1	84*	-4	-1	1	-1
COc1cc(C2N(Cc3ccccc3)CCN2Cc2ccccc2)ccc1OC(C)=O	-3	9	-18	2	0	-2
CCOc1ccccc1NC(=O)CSc1nc2c(c(=O)n1C)SC(C)C2 (configuration not stated)	1	25	36	.	-6	-3
COc1ccc(C(=O)NNC(=S)NC(=O)c2ccco2)cc1	.	31	2	0	-1	-1
N#CCc1nn(-c2ccccc2)c(N)c1C#N	0	-9	-5	-1	0	-2
O=C(CSc1nc2ccccc2[nH]1)N=Nc1c(O)[nH]c2ccccc12	.	96*	22	35	1	5
CCC1C(C#N)=C(SCC(N)=O)NC2=C1C(=O)CC(C)(C)C2 (configuration not stated)	1	97*	2	-2	.	-1
O=C(Nc1ccc([N+](=O)[O-])cc1)c1ccc(Cn2cc([N+](=O)[O-])cn2)cc1	1	2	19	-1	0	-8
C[C@H]1CN([C@@H](C)CO)C(=O)c2cccc(NC(=O)Nc3ccc(F)cc3)c2O[C@@H]1CN(C)C	0	.	.	.	.	.
CCCNC(=O)C[C@H]1CC[C@H]2[C@@H](COc3ccc(NC(=O)C4CCOCC4)cc3C(=O)N2C)O1	0	.	.	.	.	.
COc1ccc(-c2csc(NC(=O)CSCc3c(C)noc3C)n2)cc1OC	60*	-9	14	2	1	-2
COc1ccc(-c2nc(CSCC(=O)NCc3ccc4c(c3)OCO4)c(C)o2)cc1	-2	-5	-17	.	1	1
COc1ccc(/C=N/Nc2nc3ccccc3[nH]2)cc1OC	9	99*	18	3	3	-8
S=C(Nc1ccccc1)N1CCCN1c1ccccc1	-3	87*	40	.	4	-2
COC(=O)c1ccccc1NC(=S)NC(=O)c1ccccc1	.	98*	141	16	0	10
CN1CCN(C(=O)C[C@@H]2C=C[C@@H](NC(=O)Nc3ccccc3F)[C@H](CO)O2)CC1	-5	.	.	.	.	.
CCN(CC)S(=O)(=O)c1cccc(NC(=O)CN2C(=O)NC3(CCC(C)CC3)C2=O)c1 (configuration not stated)	0	.	.	-2	-1	32*
O=C(NCCN1CCOCC1)c1cc2sccc2n1Cc1ccc(F)cc1	.	97*	4	-2	0	-2
SMILES	Casp6 inh	ALR H2O2 inh	SUMO Mot1 rescue	NSD2 inh	CDK5 inh	Glyco luc inh
O=C(NC(=S)Nc1ccccc1N1CCOCC1)c1ccc([N+](=O)[O-])cc1	.	.	-2	-2	0	2
Oc1cccc(/C=N/NC(=S)NCCN2CCOCC2)c1O	5	100*	-11	3	2	-4
CC(C)c1ccc(NC2CCCN(C(=O)CCN3CCCCO3)C2)cc1 (configuration not stated)	0	79*	272	6	1	1
CC(=C/c1ccccc1)/C=N/NC(=O)c1cccs1	4	-3	29	0	.	-12
O=C(O)CCCC(=O)Nc1cccc(C(=O)Nc2ccccc2C(=O)O)c1	7	-3	19	-1	3	1
COCCN(C[C@H]1[C@H](c2ccccc2)[C@@H](CO)N1C(C)=O)C(=O)c1ccncc1	3	.	.	.	.	.
OC1=C(O)c2nc3cc(C(F)(F)F)ccc3nc21	1	98*	6	19	1	-2
CCNC(=O)c1cc2c(c(-c3cccc(-c4cccc(F)c4)c3)n1)[C@H](CCO)N([S@@](=O)C(C)(C)C)C2	0	.	.	.	.	.
CCC(C)N(C(=O)COC(=O)/C=C/c1ccc(O)c(OC)c1)C1CCS(=O)(=O)C1 (configuration not stated)	.	94*	0	3	-2	1
Cc1nc2ccccc2c(=O)n1CCc1ccc(O)cc1	-4	96*	-10	.	0	1
CC(=O)Nc1nn(CC(C)C)c2nc3ccc(C)cc3cc12	-3	.	.	-4	.	5
Cn1c(=N)c(S(=O)(=O)c2ccc(F)cc2)cc2c(=O)n3ccccc3nc21	.	-7	-10	2	-1	2
O=C(O)CCSc1nc2ccccc2s1	.	99*	0	0	-2	-1
NC(=O)CC(NC(=O)c1ccc(Br)cc1)c1ccc(N2CCN(c3ccccc3)CC2)c([N+](=O)[O-])c1 (configuration not stated)	-1	3	16	.	1	4
CC(=O)Nc1ccc(SCC(=O)c2cc(C)n(CC(F)(F)F)c2C)cc1	.	.	-16	1	1	-5
CN(CC(=O)Nc1cccc(F)c1)C(=O)CCc1nc2sc3c(c2c(=O)[nH]1)CCCC3	10	91*	8	1	-10	0
CCCCC1(C)OC(=O)C(=Cc2ccc(-c3ccc(Cl)c(C(=O)O)c3)o2)C(=O)O1 (configuration not stated)	12	98*	-8	11	4	0
COCCn1c(SCC(=O)Nc2cccc(F)c2)nc2c([nH]c3ccccc32)c1=O	-2	-2	15	0	-2	.
O=C(CN1CCN(c2ccc(O)cc2)CC1)Nc1ccc(S(=O)(=O)N2CCCC2)cc1	-1	88*	-7	2	-1	-12
O=C(C[C@@H]1C[C@H]2c3cc(NC(=O)C4CCOCC4)ccc3O[C@H]2[C@H](CO)O1)NCc1ccccc1F	-1	.	.	.	.	.
CCN(CC)CCC(=O)N1c2ccccc2Sc2ccc(Cl)cc21	3	64	1	.	1	-9
CC(NC(=O)c1ccco1)C(c1cccs1)N1CCN(c2ccccc2)CC1 (configuration not stated)	1	98*	3	.	1	-2
O=C(C[C@H]1C=C[C@@H](NC(=O)C2CCC2)[C@@H](CO)O1)NCC1CC1	-1	.	.	.	.	.
S=c1[nH]cc(-c2ccccc2)n1-c1cccc(Cl)c1	55*	.	-8	5	-1	-1

Compound activity (PubChem)
